NPC1 prom act – activates the NPC1 promoter. Huh7 NPC1 promoter luciferase reporter, 24 h. AID 485313. Potency, µM (series often up to 9.22 µM), for the others: at the top dose activation, usual class: activators. 320,000 tested, 2.4% active; also: % of control where 0% means no effect; nearly all actives have a fitted effect of over 60% in size
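In 1536-well qHTS, Huh7 cells harboring an NPC1 promoter–luciferase construct received compound for 24 h; activation was quantified by luminescence following luciferase reagent addition.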
Rab9 prom act – Rab9 promoter activation; Huh7 Rab9 promoter-luciferase reporter, luminescence, 24 h; Potency, µM (series often up to 9.22 µM), inactives show at the top dose activation, negative = inhibition, most hits filed as activators; 320,000 tested, 2.8% active; AID 485297; also: % of control where 0% means no effect; nearly all actives have a fitted effect of over 60% in size
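Rab9 promoter-driven luciferase in stably transfected Huh7 cells; 1500 cells/well rested 2 h, exposed to compound in DMSO for 24 h at 37 °C, 5% CO2. Luminescence read 10 min after adding luciferase reagent at ambient temperature.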
SMN2 splice up – SMN2 splice variant enhancement. HEK293 SMN2-luciferase splicing reporter, luminescence, 30-36 h. Potency, µM (top dose mostly 46.1 µM), for inactives: at the top dose activity change, positive = activation, actives largely listed as activators. 210,000 tested, 2.8% active. AID 1458; also: % of control where 0% means no effect; nearly all actives have a fitted effect of over 55% in size
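HEK293 cells carry an SMN2 […]–luciferase reporter in which exon 7 inclusion puts luciferase in frame. Cells were plated 10-12 h before compound addition, then incubated 30-36 h at 37C. ONE-Glo luminescence was read; sodium butyrate at 4.5 mM final served as control.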
FLuc modulator – inhibits or activates purified firefly luciferase, miR-21 counter-screen; P08659; purified FLuc, Km substrates, luminescence inhibition; 360,000 tested, 6.9% active; Potency, µM (titrated, usually from 57.5 µM), for inactives: at the top dose activity change, negative = inhibition, usual class: inhibitors; AID 588342;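 also: plate controls were vehicle for no effect and reference inhibitor for full effect; nearly all actives have a fitted effect of over 55% in size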
Target sequence (P08659 whole entry, looked up): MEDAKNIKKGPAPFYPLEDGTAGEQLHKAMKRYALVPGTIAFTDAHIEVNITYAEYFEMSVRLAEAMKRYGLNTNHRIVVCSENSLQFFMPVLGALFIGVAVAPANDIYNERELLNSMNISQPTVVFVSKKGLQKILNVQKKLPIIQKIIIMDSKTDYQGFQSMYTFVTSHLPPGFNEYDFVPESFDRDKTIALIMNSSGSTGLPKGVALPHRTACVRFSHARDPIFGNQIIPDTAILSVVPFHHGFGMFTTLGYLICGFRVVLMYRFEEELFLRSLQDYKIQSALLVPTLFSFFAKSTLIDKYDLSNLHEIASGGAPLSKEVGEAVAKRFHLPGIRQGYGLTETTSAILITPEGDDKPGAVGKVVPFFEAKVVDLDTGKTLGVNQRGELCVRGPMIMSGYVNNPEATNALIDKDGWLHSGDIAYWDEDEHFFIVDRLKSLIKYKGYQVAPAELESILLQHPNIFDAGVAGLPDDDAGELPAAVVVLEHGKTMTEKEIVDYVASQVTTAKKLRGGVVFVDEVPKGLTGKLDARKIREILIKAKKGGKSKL
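Purified P. pyralis luciferase, 10 nM final, with Km-level 10 uM D-luciferin and 10 uM ATP in 50 mM Tris acetate pH 7.5, 10 mM Mg acetate, 0.01% Tween-20, 0.05% BSA; 6-point qHTS titration about 60 µM downward; luminescence read.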
ELG1 genotox – inducers of genotoxicity in HEK293T ELG1-luciferase cells. Potency, µM (top dose mostly 46 µM), inactives show at the top dose activity change, positive = activation, hits mostly activators. HEK293T ELG1-luciferase reporter, luminescence, 16 h. AID 504466. 330,000 tested, 1.3% active; also: % of control where 0% means no effect; nearly all actives have a fitted effect of over 60% in size
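Quantitative HTS format in 1536-well plates. HEK293T ELG1-luciferase reporter cells receive test compound and are incubated 16 hr at 37 °C, 5% CO2; ONE-Glo added, 30 min room temperature, then luminescence read.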
Luc counter – counter-screen: inhibitors of Kinase-Glo firefly luciferase; Kinase-Glo luciferase, ATP luminescence, 8 min; Potency, µM (series often up to 38.3 µM), inactives show top-dose activity change, negative = inhibition, actives largely listed as inhibitors; 200,000 tested, 0.28% active; also: % is scaled to controls: 0 for no effect and ±100 for the full control effect; nearly all actives have a fitted effect of over 60% in size
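Substrate mix (final 50 mM imidazole pH 7.2, 50 mM KCl, 7 mM MgCl2, 10 uM ATP, 0.01% Tween 20, 0.05% BSA) plus pin-tool compound, then Kinase-Glo detection mix; 8 min ambient, luminescence read.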
Numbers without * were called inactive; ? = inconclusive; . = not tested or not shown; [ ] = dose if it differs, or a comment. Rows were chosen to be rich in hits. Some 7.3% of all compounds tested hit in one or more screens of this group. Calls follow the shape of the dose curve; as a rule, active = well fitted curve in the direction sought with a large enough effect; inconclusive = small, poorly fitted or top-dose-only effect, or another doubt; inactive = no such curve, though single readings can be large; an effect the other way counts as inactive or inconclusive. Potency is read from the fitted curve at half-maximal effect.

SMILES	NPC1 prom act	Rab9 prom act	SMN2 splice up	FLuc modulator	ELG1 genotox	Luc counter
c1ccc2oc(NC3=NCN(CC4CCCO4)CN3)nc2c1 (stereo not given)	?	4µM*	13µM*	17µM*	10µM*	-2%
Cc1ccc(Cl)cc1NC(=O)c1ccc(NC(=O)CCC(=O)O)cc1	1%	-1%	?	-2%	-2%	6%
COc1ccc([C@]23Cc4cc(OC)c(OC)cc4C(O2)c2c(c4ccccc4oc2=O)O3)cc1	-1%[1.84 µM]	8%[1.84 µM]	.	-17%[11.5 µM]	.	.
CC(=O)c1cnn(-c2ccccc2)c1C	-2%	-4%	14%	-3%	4%	2%
CC(C)(O)C(=O)O	.	.	-9%	.	.	.
C=CCC(C)(O)CCc1ccccc1 (stereo not given)	.	.	13%	.	.	-1%
CCC1(C)Cc2c(sc(NC(=S)NC(=O)c3ccccc3)c2C#N)CO1 (stereo not given)	18%	28%	2%	6µM*	5%	3%
COc1ccc(Cl)cc1NC(=O)Nc1ccccc1SC	-1%	-4%	-4%	6%	10%	-2%
Cc1cc(=O)[nH]c(N/N=C/c2c(C)nn(-c3ccccc3)c2Cl)n1	2%	1%	.	?	-4%	.
CCOC(=O)N1CCc2c(sc3c2c(=O)n(Cc2ccccc2)c(=O)n3CC(=O)Nc2ccccc2F)C1	.	.	-14%	-6%	.	.
CCN=c1scc(C)n1/N=C/c1ccsc1	3.2µM*	3.2µM*	?	17µM*	?	-2%
Cc1cccc(NC(=O)N2CCC(CN3CCCCCC3)CC2)c1C	.	.	.	-1%	.	.
COc1ccc(C)cc1NC(=O)Nc1ccc(C(=O)N2CCCC2)cc1	23%	29%	.	13µM*	18%	.
CCc1ccc(-c2nc(CSCC(=O)NCc3ccc(C)cc3)c(C)o2)cc1	.	.	-37%	19µM*	.	.
Cc1ccc(-c2noc(CSc3ccccc3)n2)cc1	1.8µM*	1.8µM*	?	2.1µM*	7.3µM*	9%
COc1ccc(/C=N/NC(=O)c2cccc(C(=O)N/N=C/c3ccc(OC)c(OC)c3)n2)cc1OC	2%	-2%	.	2%	-4%	.
CCc1nnc(NS(=O)(=O)c2ccc(NS(=O)(=O)c3ccc(NC(C)=O)cc3)cc2)s1	-4%	-2%	-8%	1%	-2%	15%
Cc1ccc(-n2ncc3c(N4CCCCCC4)ncnc32)cc1C	.	.	.	0.27µM*	.	.
Cc1cccc(-n2ncc3c(N4CCCC(C)C4)ncnc32)c1 (stereo not given)	.	.	.	0.43µM*	.	.
CSc1nsc(NC(=O)OCc2ccc(Cl)cc2)n1	2%	0%	.	24µM*	-2%	.
CSc1nnc(NC(=O)c2ccc(C)c(S(=O)(=O)N3CCOCC3)c2)s1	26%	6%	11µM*	?	?	-5%
Cc1ccc(C(=O)Nc2cccc(C(=O)O)c2)cc1S(=O)(=O)N1CCOCC1	1.3µM*	2.2µM*	13µM*	1.1µM*	12%	17%
COc1cccc2cc(C(=O)Nc3ccc(C)cc3)c(=O)oc12	.	.	14%	0.38µM*	.	.
O=C(NNC(=S)Nc1ccccc1)c1ccc2ncccc2c1	7%	?	14%	?	5%	1%
CCNC(=S)NNC(=O)c1cc(-c2ccc(OC)cc2)nc2ccccc12	?	?	7.9µM*	0.076µM*	?	?
SMILES	NPC1 prom act	Rab9 prom act	SMN2 splice up	FLuc modulator	ELG1 genotox	Luc counter
CCc1ccc(C(=O)CN2C(=O)NC3(CCOc4ccccc43)C2=O)s1 (stereo not given)	-3%	1%	.	17µM*	1%	.
CC(=O)Nc1cccc(NC(=O)Nc2ccc(F)cc2F)c1	-1%	1%	71%	?	4%	-3%
C[C@]12CC[C@@H]3c4ccc(O)cc4C[C@@H](CCCCCCCCCS(=O)CCCC(F)(F)C(F)(F)F)[C@H]3[C@@H]1CC[C@@H]2O (stereo not given in full)	-9%[46.1 µM]	-11%[46.1 µM]	.	.	.	.
COc1ccc(Br)cc1/C=N/Nc1cccc(C(=O)O)c1	3.2µM*	1.6µM*	11µM*	21µM*	?	-1%
CCN1CCN(C(=O)c2nn(-c3ccc(C)cc3)c(=O)c3c2c2ccccc2n3C)CC1	6%	1%	25µM*	4%	7%	0%
CCCCC[C@H](O)/C=C/C=C\C/C=C\CCCCCCC(=O)O	.	.	-4%	.	.	2%
C/C(=N\NC(=O)c1c(Br)c(C)nn1C)c1cccc(NC(=O)c2ccccc2C)c1	2%	-5%	-3%	12µM*	1%	0%
O=C(O)c1ccc(/C=N/N2CCN(c3ccccc3)CC2)cc1	1.1µM*	1.4µM*	.	4.3µM*	15%	.
Cc1nn(-c2ccccc2)c2c1C(c1ccco1)C(C#N)=C(N)O2 (stereo not given)	0%	7%	1%	13µM*	1%	-5%
Cc1nnc(NC(=O)c2csc3c2CCCC3)s1	17%	18%	22%	?	?	1%
COC(=O)[C@H]1O[C@@H](c2cc(OC)c(C)c(OC)c2O)[C@H](C)[C@@H](O)[C@H]1C	.	.	-5%	.	.	1%
Cc1ccc(Cl)cc1NC(=O)c1oc2ccc(S(=O)(=O)N(C)C3CCCCC3)cc2c1C	.	.	.	-4%	.	.
Nc1nc2ccc([N+](=O)[O-])cc2s1	.	.	-5%	.	.	.
Nc1[nH]c(=O)nc2c1ncn2[C@H]1O[C@@H](CO)[C@@H](O)[C@@H]1O	.	.	-2%[9.22 µM]	.	.	-2%[7.66 µM]
CC1CCC(NC(=O)Nc2cccs2)CC1 (stereo not given)	3%	?	18%	15µM*	?	0%
CCNc1nc(NCC)nc(N/N=C/c2ccc(O)c(O)c2)n1	26%	?	?	21µM*	?	1%
COc1ccc(-c2n[nH]c(C)c2-c2cc(OC)ccc2O)cc1	-2%	-2%	-5%	-7%	-1%	-1%
Cc1ccc(-n2c(=O)c3c(c4cc(C)ccc4n3C)n(CC(=O)Nc3cc(C)cc(C)c3)c2=O)cc1	.	.	.	0%	.	.
O=C(CSc1nnc(-c2ccccc2Cl)o1)N1CCCC1	?	?	.	15µM*	?	.
COc1cc2nc(Nc3ccc(C)c(C)c3)nc(N)c2cc1OC	0%	-12%	-8%	?	13%	.
O=C(NC1CCCC1)c1noc2c1CCCCC2	?	?	10µM*	?	14µM*	-7%
Cn1c(-c2ccncc2)nc2ccccc21	0%	0%	.	6%	7%	.
O=C(NCc1ccccc1)c1ccc(CSc2nc3cccnc3n2Cc2ccccc2F)cc1	.	.	.	-14%	.	.
CCCCCCC#Cc1ccc2c(c1)COc1c3ccccc3nn1-2	0.79µM*	0.89µM*	.	?	17%	.
NCC(=O)N[C@H](CO)C(=O)O	.	.	-4%[9.22 µM]	.	.	-3%[7.66 µM]
CCCCC#Cc1ccc2c(c1)COc1c3ccccc3nn1-2	0.35µM*	7.1µM*	.	2.7µM*	?	.

Bioassay records: PubChem, National Center for Advancing Translational Sciences (NCATS)
